Laboratory results published in PubChem BioAssay AID492998 (Southern Research Specialized Biocontainment Screening …, 2010).
Among all 2,300 compounds or so, about 550 (24%) were called active. The list is a sample of the results. Potency and affinity values are given separately. Values without a mark were called inactive. How the calls were made is not given here.

Assay: Vero E6 cell cytotoxicity, dose response, cytotoxicity control for non-replicating M. tuberculosis project, secondary assay (AID 492998);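 further: 100% = vehicle-treated cells and 0% = background wells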
Settings: series mostly up to 20 µM; viability: at the top concentration

Compound | viability [%]
CC(C(=O)OCC(=O)c1ccccc1)N1C(=O)C2C3CCC(C3)C2C1=O (stereo not given) | 98.4
COc1cccc(C(=O)OCC(=O)c2ccc(Br)s2)c1OC | 108
COc1ccccc1C1=Nn2c(nnc2C2CCCCC2)SC1 | 97.1
c1nc2n(n1)C1=C(CCCC1)C1(CCCCC1)N2 | 104
O=C(Nc1ccc(Cl)cc1Cl)c1cccc(N2C(=O)C=CC2=O)c1 | 105
O=c1c2cc(Cl)ccc2oc2nc3n(c(=O)c12)CCCS3 | 94.8
CCCc1nnc(NC(=O)c2cc3ccccc3oc2=O)s1 | 102
COCc1[nH]nc2c1C(c1sccc1C)C(C#N)=C(N)O2 (stereo not given) | 90.7
O=C(CCC1CCCCC1)NCc1cccs1 | 107
CCc1ccc(OCC(=O)c2c(O)c3ccccc3oc2=O)cc1 | 110
Oc1cc(NCc2cccnc2)ccc1-c1nc2ccccc2o1 | 70.9
COc1ccc(/C=C/c2nc3ccccc3c(=O)o2)cc1 | 93.3
COc1cc(/C=N/Nc2cccc3cccnc23)cc(OC)c1O | 88.8
C/C(O)=C\c1nc2ccccc2oc1=O | 83.7
CC(=O)c1ccc(-c2nnc(CCC(=O)N(C)Cc3cccc4cnccc34)o2)s1 | 103
c1coc(CNc2nc(N3CCCCC3)nc3ccccc23)c1 | 82.4
O=[N+]([O-])c1ccc(CSc2nnc(-c3cccnc3)o2)cc1 | 96.4
CC1CCN(C(=O)COC(=O)CCc2c[nH]c3ccccc23)CC1 | 87.8
Cc1ccc(N=N/C(=C\O)C(=O)c2ccncc2)cc1 | 101
CCOC(=O)Nc1cccc(OCC(=O)Nc2ccc(OC)cc2OC)c1 | 92.2
O=C(Nc1ncc([N+](=O)[O-])s1)c1ccc2c(c1)OCO2 | 72.5
Cc1ccc(NC(=O)COC(=O)C2=COCCO2)c([N+](=O)[O-])c1 | 97.8
O=C(Nc1nccs1)c1ccc2ccccc2c1 | 90.7
O=C(COC(=O)c1cc(Br)ccc1O)Nc1ccc2c(c1)OCO2 | 105

Compound | viability [%]
COc1ccc(Nc2ccccc2N)cc1 | 70.4
COc1ccc2nc(/N=C(\N)NC(=O)C(C)(C)C)nc(C)c2c1 | 84.7
Cc1cccc(NC(=O)c2cc3ccccc3oc2=O)c1 | 75.2
CCc1ccc(N2C(=O)NC(=O)/C(=C\C=C\c3ccco3)C2=O)cc1 | 95
O=C(COc1ccc2ccccc2c1)NNC(=O)c1cccs1 | 106
CCc1c(C)c2ccc(OCC(=O)OC)cc2oc1=O | 99.3
O=C(O/N=C/c1ccc2c(c1)OCO2)c1ccc([N+](=O)[O-])cc1 | 95
CCC(=O)Nc1ccc(C(=O)NNC(=O)c2cc([N+](=O)[O-])cc([N+](=O)[O-])c2)cc1 | 91.2
c1ccc(OCc2nnc3sc(-c4cccs4)nn23)cc1 | 91
CCOC(=O)c1cc([N+](=O)[O-])c([N+](=O)[O-])cc1NC(C)=O | 88
COc1cc2c(cc1OC)CN(C(=O)c1ccc([N+](=O)[O-])o1)CC2 | 72
O=C(c1ccc([N+](=O)[O-])o1)N1CCN(c2nc3ccc(F)cc3s2)CC1 | 99.2
CC1(CCc2ccc3c(c2)OCO3)NC(=O)c2ccccc2N1 (stereo not given) | 99.9
COc1ccccc1-c1nnc(-c2ccc(C)cc2)o1 | 92.6
COc1ccccc1-c1cc(SC)c(C#N)c(=O)o1 | 84.8
CCc1ccc(NC(=O)CCc2ccc(C)o2)cc1 | 101
O=S(=O)(NCc1cccnc1)c1ccc(Cl)c(Cl)c1Cl | 92.2
CC1CCCN(CCCOc2ccc([N+](=O)[O-])cc2)C1 (stereo not given) | 104
Cc1ccccc1OCCNc1cc(N2CC(C)NC(C)C2)ccc1[N+](=O)[O-] (stereo not given) | 83.2
S=c1[nH]c2ccccc2o1 | 97.2
CCOc1ccc(OC(=O)c2ccc3c(=O)n4c(nc3c2)CCC4)cc1 | 100
O=Cc1c(NCc2ccco2)nc2ccccn2c1=O | 97.9
CC(C)Oc1ccc(CNC(=O)Oc2ccccc2)cc1 | 90.1
CCCOc1ccc(N2CC(C(=O)Nc3ccccc3F)CC2=O)cc1 (stereo not given) | 101

Compound | viability [%]
CCOC(=O)Cn1c2ccc(F)cc2c2nc(C)sc21 | 108
Cc1cccc(NC(=O)c2cc3ccccc3o2)c1 | 96.6
CC(C)(C)NC(=O)C(=O)NNC(=O)c1ccc(C(C)(C)C)cc1 | 83.8
CCOC(=O)c1nc2sc3c(c2c(=O)[nH]1)CCC(C)C3 (stereo not given) | 100
COc1ccc(OCC(=O)Nc2ccc(N3CCN(C(=O)c4ccco4)CC3)cc2)cc1 | 112
O=C(CCN1C(=O)S/C(=C\c2ccc(F)cc2)C1=O)Nc1ccc(C(=O)O)c(O)c1 | 91.7
CC(=O)c1cccc(NC(=O)C2COc3ccccc3O2)c1 (stereo not given) | 101
Cc1ccc(CNCc2cc(Cl)ccc2O)cc1 | 90
O=C(CCCOc1ccccc1)OCn1nnc2ccccc2c1=O | 101
O=C(NCc1ccccc1)c1cc2ccccc2oc1=O | 104
CCC/C(=N\NC(=O)c1ccco1)c1ccc(Cl)s1 | 82.4
O=C(Nc1nccs1)c1ccc(Br)cc1 | 96.5
C/C(=C\C(=O)c1ccc(Br)cc1)NNC(=O)c1ccccc1 | 77.2
COc1cc(C=O)ccc1OCCCCOc1ccccc1[N+](=O)[O-] | 98.1
CCOC(=O)c1cc(-c2c(Cl)cccc2Cl)no1 | 109
COc1ccc(CN=C2NN=C(c3ccc(Cl)cc3)CS2)cc1 | 86.2
O=C(O)CCCCCN1C(=O)CSC1=S | 94.7
c1ccc(Cn2c(SCCN3CCOCC3)nnc2-c2cccnc2)cc1 | 92.9
O=C(O)c1ccc(CN2C(=O)CSC2=S)cc1 | 92.6
O=C1NC(Cc2c[nH]c3ccccc23)C(=O)N1CCOc1ccccc1 (stereo not given) | 91.7
CCOc1ccc(/C=N/OCC(=O)Nc2ccc3c(c2)OCO3)cc1 | 113
COc1cccc(OCC(=O)NNC(=O)c2cccs2)c1 | 90.7
CCC(=O)N/N=C/c1ccc(-c2ccc(Cl)cc2)o1 | 75.8
Cc1ccc(CO/N=C/c2c(O)cc(C)oc2=O)cc1 | 105

Compound | viability [%]
Cc1ccc(NC(=O)C2COc3ccccc3O2)nc1 (stereo not given) | 107
O=C1NC(=S)S/C1=C\c1ccc(SCc2ccco2)o1 | 74.8
O=C(C/C=N\OCc1ccc([N+](=O)[O-])cc1)Nc1ccccc1 | 104
C/C(=N\Nc1nc2ccccc2[nH]1)c1ccc(N2CCOCC2)cc1 | 80.6
CCCc1cc(=O)n2[nH]c(C)c(-c3ccccc3)c2n1 | 103
CC(C)[C@H](NC(=O)c1ccc(Br)cc1)C(=O)NC1CCCCC1 | 87.5
O=C(c1cc([N+](=O)[O-])cc([N+](=O)[O-])c1)N(Cc1nnc(-c2ccccc2Cl)o1)C1CC1 | 80
CC(=O)N1CCN(C(=O)CC2OC(=O)c3ccccc32)CC1 (stereo not given) | 113
Cc1c(Cl)cccc1-c1ccc(CNCc2ccccn2)o1 | 89.1
Cc1ccsc1C(=O)OCC(=O)NCCC1=CCCCC1 | 101
COCCn1c(C)cc(C(=O)COC(=O)c2ccc(Br)o2)c1C | 99.9
COc1cc(/C=C2/C(=O)NN(c3cccc(F)c3)C2=O)ccc1OC(=O)c1ccco1 | 111
CC(C)(C)OC(=O)N/N=C\c1ccc([N+](=O)[O-])s1 | 104
O=C(Nc1ccc(Cl)c(Cl)c1)O/N=C/c1ccncc1 | 93
CCCCN(C/C=C/c1ccccc1OC)Cc1ccccc1 | 106
CCCOC(=O)c1ccc(NC(=O)c2ccc(Br)o2)cc1 | 94.9
COc1ccc(-c2nc(C=O)cs2)cc1 | 96.4
Cc1cccc(NC(=O)COc2ccc(Br)cc2)n1 | 98.3
COc1cccc(NC(=O)c2cc3ccccc3oc2=O)c1 | 82.3
Cc1ccc(C(=O)c2cncc(Br)c2)cc1 | 102
CC(=O)Oc1ccc(/C=C2\N=C(C3CCCCC3)OC2=O)cc1 | 97.5
CCCCOc1ccc(-c2nnn(C(C)C(=O)OCC)n2)cc1 (stereo not given) | 98.4
Clc1ccc(N=c2ssnc2Cl)nc1 | 103
Cc1ccccc1N1CCN(Cc2ccc([N+](=O)[O-])o2)CC1 | 103

Compound | viability [%]
O=C(c1ccc([N+](=O)[O-])s1)N1CCN(c2cccc(Cl)c2)CC1 | 74.3
O=[N+]([O-])c1ccc(CN2CCN(c3ccccc3Cl)CC2)o1 | 117
COc1ccccc1N1CCN(C(=O)c2ccc([N+](=O)[O-])s2)CC1 | 80.3
CCOC(=O)COc1ccc2c(=O)c(-c3ccccc3OC)coc2c1 | 111
COc1ccc(OCCOC(=O)CCS(=O)(=O)c2ccc(C)cc2)cc1 | 90.1
C=CCN(CC=C)CC(=O)Nc1ccc(S(N)(=O)=O)cc1 | 92.4
O=C1N/C(=N\c2ccccn2)SC1Cc1ccc(Cl)cc1 (stereo not given) | 100
COc1ccc(OCCSc2nnc(Cc3cccc4ccccc34)n2N)cc1 | 97.8
CC1=CC2=NC(=O)/C(=C\c3ccc(OC(=O)c4ccco4)cc3)C(=N)N2O1 | 90.3
Cn1[nH]c(-c2ccccc2)c(/C=N/O)c1=O | 103
CS/C(Nc1cc(Cl)ccc1Cl)=C(/C#N)C(=O)c1ccco1 | 96.5
COc1ccc(N2C(=O)C(F)(F)C2c2cccc(F)c2)cc1 (stereo not given) | 99.5
O=C(NN=C(Cc1ccccc1)Cc1ccccc1)c1ccncc1 | 107
O=C(N/N=C/C=C/c1ccccc1)c1ccncc1 | 103
O=C(CN1CCN(c2ccccc2)CC1)Nc1nnc(-c2ccccc2)s1 | 97.5
Cc1ccc(C(=O)COC(=O)c2cccs2)cc1 | 97.8
CCCCCn1nnc2c(=O)oc3ccccc3c21 | 104
CCOc1ccc(NCC(=O)c2ccc(C)cc2)cc1 | 96.1
CCc1ccc(C2=C/C(=C/c3cccnc3)C(=O)O2)cc1 | 105
O=C(NN=C1C2CC3CC1CC(Cl)(C3)C2)c1cccs1 | 101
CC(C)(C)c1ccc(NC(=O)COc2ccc(-n3ccnc3)cc2)cc1 | 80.3
Cn1c(-c2cccc([N+](=O)[O-])c2)cnc1NCc1cccc(F)c1 | 95.4
Cc1cc(Cl)ccc1OC(C)C(=O)Nc1ccc([N+](=O)[O-])cn1 (stereo not given) | 101
Cc1ccc(C)c(NC(=O)c2cc([N+](=O)[O-])cc([N+](=O)[O-])c2)c1 | 97.9
